Some test systems named below: DU-145 prostate; K-562 leukemia; MALME-3M melanoma; MDA-MB-231 breast; RXF 393 renal; SF-268 CNS; SF-295 CNS; SF-539 CNS; UACC-257 melanoma; M14 melanoma.
Common to all, as to experiment: NCI-60 one-dose screen, 48 h (100 = growth as untreated, 0 = no growth, -100 = all killed)
Holding throughout (conditions): 10 µM

These results are taken from PubChem BioAssay (NCI).

This is part of a sample that, as a whole, favours compounds with a hit. Of some 83,000 tested, about 20% had one in any assay.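 48-hour exposure, single concentration, 96-well plates; percent growth endpoint where 0 means no net growth. Active: below 10.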 A number with no mark means an inactive call. Activity calls are given as the source filed them.

`CCCCOCCOCCOCc1cc2c(cc1Br)OCO2`: the growth with DU-145 prostate is 107%; in the assay on K-562 leukemia it was 94.7%; in the assay with MALME-3M melanoma, 94.8%; in the assay on MDA-MB-231 breast, 97.1%; with RXF 393 renal it was 108%; in the assay with SF-268 CNS, 103%. In addition, the growth in the assay on SF-295 CNS is 100%; in the assay on SF-539 CNS, 92.5%; in the assay on UACC-257 melanoma it was 101%; with M14 melanoma, 110%.
Consider `CCc1ccc(-c2nnc(COc3ccc(-c4nc5ccc(C)cc5[nH]4)cc3OC)o2)cc1`, for which the growth is 48.5% in the assay on DU-145 prostate; 33.1% in the assay on K-562 leukemia; 9.91% (active) in the assay on MALME-3M melanoma; 9.26% (active) in the assay on MDA-MB-231 breast; 24.4% with RXF 393 renal; 55.6% with SF-268 CNS. Besides, the growth in the assay with SF-295 CNS is 20%; with SF-539 CNS, -28.2% (active); with UACC-257 melanoma, 95.7%; in the assay with M14 melanoma it was 49.5%.
On to `COc1cc2nc(Sc3sc(N)nc3C)n(-c3ccc(Oc4ccccc4)cc3)c(=O)c2cc1OC`, for which the growth was 98.3% in the assay with DU-145 prostate; 78.6% in the assay on K-562 leukemia; 98.3% in the assay with MALME-3M melanoma; 90.1% with MDA-MB-231 breast; 85.9% in the assay with RXF 393 renal; 102% with SF-268 CNS. The growth with SF-295 CNS is 85.4%; in the assay on SF-539 CNS, 81.3%; with UACC-257 melanoma, 89.7%; in the assay with M14 melanoma it was 81.6%.
In the case of `C=C1C(=O)O[C@H]2[C@H]1CC/C(COC(=O)OCCCCCOC(=O)OC/C1=C/CC[C@@]3(C)O[C@H]3[C@H]3OC(=O)C(=C)[C@@H]3CC1)=C\CC[C@@]1(C)O[C@@H]21`, the growth in the assay on DU-145 prostate was -4.53% (active); in the assay with K-562 leukemia, 1.11% (active); in the assay with MALME-3M melanoma, -30.1% (active); with MDA-MB-231 breast, -87% (active); with RXF 393 renal, -69.8% (active); with SF-268 CNS it was 7.62% (active). Also, the growth is 45.4% in the assay on SF-295 CNS, -33.1% (active) in the assay on SF-539 CNS, -87% (active) with UACC-257 melanoma and -45.5% (active) in the assay with M14 melanoma.
As for `Cc1ccc(C2C=C(c3ccc(Cl)cc3)N=C3SC=CN32)c(Br)c1` (stereo not given), the growth is 89.1% in the assay on DU-145 prostate; 44.9% in the assay with K-562 leukemia; 87.3% in the assay with MALME-3M melanoma; 90% with MDA-MB-231 breast; 71.7% in the assay on RXF 393 renal; 92% in the assay with SF-268 CNS. Besides, the growth is 96.1% in the assay with SF-295 CNS, 89.7% in the assay on SF-539 CNS, 103% with UACC-257 melanoma and 94.4% in the assay on M14 melanoma.
On to `COc1ccc(-c2nnc(N3CCN(C(=O)CN4CCN(c5ccc(Cl)cc5)CC4)CC3)nc2-c2ccc(OC)cc2)cc1`, for which the growth was 80.2% in the assay with DU-145 prostate; 32% with K-562 leukemia; 80.8% with MALME-3M melanoma; 78.7% in the assay with MDA-MB-231 breast; 53.6% in the assay with RXF 393 renal; 69% in the assay on SF-268 CNS. Also, the growth was 45.2% with SF-295 CNS, 82.2% with SF-539 CNS, 70.2% with UACC-257 melanoma and 71.4% with M14 melanoma.
In the case of `COc1ccc(Nc2nc(NCc3ccccc3)c3ccccc3n2)cc1`, the growth with DU-145 prostate was 79.6%; in the assay on K-562 leukemia it was 55.5%; in the assay on MALME-3M melanoma, 39.7%; in the assay on MDA-MB-231 breast it was 41%; in the assay on RXF 393 renal, 14.5%; with SF-268 CNS, 31.3%. Besides, the growth was 19.6% with SF-295 CNS, 60.9% in the assay on SF-539 CNS, 76.5% with UACC-257 melanoma and 76.9% with M14 melanoma.
In the case of `N/C(=N\O)c1cn(C2OC(CO)C(O)C2O)c2ncnc(N)c12` (stereo not given), the growth is 0.144% (active) in the assay on DU-145 prostate; 7.52% (active) in the assay on K-562 leukemia; -78.3% (active) in the assay with MALME-3M melanoma; 5.86% (active) in the assay on MDA-MB-231 breast; -9.98% (active) in the assay on RXF 393 renal; 9.34% (active) in the assay with SF-268 CNS. For the same compound, the growth is -16.7% (active) with SF-295 CNS, 1.24% (active) in the assay with SF-539 CNS, -23.8% (active) in the assay on UACC-257 melanoma and -28.3% (active) with M14 melanoma.
Take `FC(F)(F)c1ccc(-c2cnc(Br)nc2NC2CCCCCC2)cc1`: the growth was 74.9% in the assay on DU-145 prostate; 10.6% with K-562 leukemia; -42.4% (active) in the assay with MALME-3M melanoma; 62.4% with MDA-MB-231 breast; 52.7% with RXF 393 renal; 43.6% in the assay on SF-268 CNS. The growth in the assay on SF-295 CNS is -33.2% (active); in the assay on SF-539 CNS it was 82.4%; in the assay on UACC-257 melanoma, -1.23% (active); in the assay with M14 melanoma it was 23.1%.
With `CCCCCC(CCC)COC(=O)c1ccc(OC)cc1` (stereo not given), the growth in the assay with DU-145 prostate was 109%; in the assay on K-562 leukemia, 105%; with MALME-3M melanoma it was 97.4%; with MDA-MB-231 breast it was 109%; in the assay on RXF 393 renal it was 115%; with SF-268 CNS, 106%. Also, the growth with SF-295 CNS is 102%; with SF-539 CNS, 96.9%; in the assay with UACC-257 melanoma, 90.8%; in the assay with M14 melanoma, 101%.
Consider `Cn1c([N+](=O)[O-])cnc1C=C1C(=O)c2ccccc2C1=O`, for which the growth in the assay on DU-145 prostate was 46.5%; with K-562 leukemia, 15.8%; with MALME-3M melanoma it was 42.5%; in the assay on MDA-MB-231 breast, 45.6%; in the assay with RXF 393 renal, 4.59% (active); in the assay with SF-268 CNS it was 17.7%. Also, the growth with SF-295 CNS was 110%; with SF-539 CNS, 17.7%; in the assay with UACC-257 melanoma, 37.4%; in the assay with M14 melanoma, 19.3%.
Regarding `O=C(CCl)N1c2ccccc2Sc2ccc3ccccc3c21`, the growth in the assay on DU-145 prostate was -90.8% (active); in the assay on K-562 leukemia it was -0.331% (active); in the assay on MALME-3M melanoma, -43.4% (active); in the assay with MDA-MB-231 breast it was -72.5% (active); with RXF 393 renal it was -33.4% (active); in the assay on SF-268 CNS, -59.4% (active). For the same compound, the growth in the assay with SF-295 CNS is -2.09% (active); in the assay with SF-539 CNS it was -60.9% (active); in the assay on UACC-257 melanoma, -36.6% (active); in the assay with M14 melanoma it was -52.1% (active).
Take `C[n+]1c(/C=C/c2c[nH]c3ccccc23)ccc2ccccc21`: the growth is 60.9% in the assay on DU-145 prostate; 23.3% in the assay on K-562 leukemia; 68.6% with MALME-3M melanoma; 68.8% in the assay on MDA-MB-231 breast; 84% in the assay with RXF 393 renal; 72.6% in the assay with SF-268 CNS. Further, the growth with SF-295 CNS is 47.5%; in the assay on SF-539 CNS, 87%; with UACC-257 melanoma it was 76.8%; in the assay with M14 melanoma, 75.2%.
